Screen size: about 360,000 compounds; about 3,000 (0.83%) were called active. This excerpt belongs to a sample that is enriched for actives. Values without a mark were called inactive. Cut-off read from the data, not from the text of the source: active = inhibition above about 50%; inactive = the rest.

This note sets out measurements from PubChem BioAssay AID588458 (Sanford-Burnham Center for Chemical Genomics, 2011).

This test deals with DNA (cytosine-5)-methyltransferase 1 (Homo sapiens) (UniProt P26358). The test can be described thus: human DNMT1 methyltransferase inhibitors, primary screen, biochemical, molecular beacon, fluorescence, HinP1I cleavage, uHTS (AID 588458). As to conditions: at 10 µM, active compounds read high.
Chain of DNA (cytosine-5)-methyltransferase 1 (Homo sapiens) (P26358 504-1616 limits assumed): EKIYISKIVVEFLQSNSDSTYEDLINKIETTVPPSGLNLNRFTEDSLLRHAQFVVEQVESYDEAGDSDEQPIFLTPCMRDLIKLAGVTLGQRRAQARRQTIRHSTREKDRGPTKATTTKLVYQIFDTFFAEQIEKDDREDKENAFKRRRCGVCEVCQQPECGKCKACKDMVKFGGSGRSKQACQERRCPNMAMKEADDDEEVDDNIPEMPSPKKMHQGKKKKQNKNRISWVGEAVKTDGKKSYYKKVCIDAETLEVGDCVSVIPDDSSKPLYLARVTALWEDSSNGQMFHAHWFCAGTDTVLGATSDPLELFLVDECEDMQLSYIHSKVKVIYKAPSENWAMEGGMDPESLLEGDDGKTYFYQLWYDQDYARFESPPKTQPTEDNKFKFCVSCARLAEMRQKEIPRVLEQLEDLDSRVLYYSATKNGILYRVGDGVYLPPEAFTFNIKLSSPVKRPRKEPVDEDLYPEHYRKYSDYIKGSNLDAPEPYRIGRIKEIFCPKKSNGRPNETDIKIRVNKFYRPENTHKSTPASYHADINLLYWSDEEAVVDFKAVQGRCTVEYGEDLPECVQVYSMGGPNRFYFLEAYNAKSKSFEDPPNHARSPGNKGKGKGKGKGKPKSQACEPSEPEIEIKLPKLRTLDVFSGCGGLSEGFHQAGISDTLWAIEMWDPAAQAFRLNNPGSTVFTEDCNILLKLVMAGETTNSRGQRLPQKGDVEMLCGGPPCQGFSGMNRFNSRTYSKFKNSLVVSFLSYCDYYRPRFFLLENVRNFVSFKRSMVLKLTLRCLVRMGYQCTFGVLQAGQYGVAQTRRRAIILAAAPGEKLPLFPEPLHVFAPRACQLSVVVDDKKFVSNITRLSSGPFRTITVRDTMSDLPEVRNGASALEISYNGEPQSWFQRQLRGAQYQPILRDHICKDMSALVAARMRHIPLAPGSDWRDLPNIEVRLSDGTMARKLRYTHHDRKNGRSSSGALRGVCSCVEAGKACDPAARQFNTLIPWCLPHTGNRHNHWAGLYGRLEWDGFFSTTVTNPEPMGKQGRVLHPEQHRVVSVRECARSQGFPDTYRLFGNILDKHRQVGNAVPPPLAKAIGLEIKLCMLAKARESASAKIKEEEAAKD
As to `CCCCN(C)CCNC(=O)CSCc1ccc(C)cc1`, the inhibition (reported as % activation of signal) was 1.5%.

Regarding `C=CCOC(=O)C1=C(C)NC(C)=C(C(=O)OCC=C)C1c1cccs1`, the inhibition (reported as % activation of signal) is 13.3%. The figure for `c1ccc2cc3c(NCCN4CCOCC4)ccnc3cc2c1` is 54.4% (active). The figure for `COc1ccccc1-c1oc2ccccc2c1C#CCCCCO` is -0.24%; for `O=c1[nH]c(SCc2cccc(F)c2)nc2ccccc12` it is -0.9%. For `CN(Cc1nc2ccc(F)cc2[nH]1)Cc1nc(CC2CC2)no1`, the inhibition (reported as % activation of signal) was 52.1% (active). Next, `CCCCN1C(=O)/C(=C/C=C2/C=Cc3ccccc3N2CC)SC1=S`: 3.13%; `CCOC(=O)C1CCCN(C(=O)c2ccc(N(C)C)cc2)CC1` (stereo not drawn): -7.05%. Next, `O=C(COC(=O)c1ccncc1)c1ccccc1`: -0.53%; `C=CCNC(=O)COC(=O)CNC(=O)c1cc(Cl)cc([N+](=O)[O-])c1`: 6.93%. The figure for `Oc1ccc2ccc3cccc[n+]3c2c1` is 59% (active).

As for `O=C(COC(=O)CSc1ccccc1)Nc1ccc(F)cc1F`, the inhibition (reported as % activation of signal) was -0.57%. Next, `COc1ccc(C(=O)N2CCN(c3ccc(C(C)=O)cc3F)CC2)cc1S(=O)(=O)NC1CC1`: 3.83%. The figure for `CCOc1ccc(C(=O)Nc2cc(Cl)ccc2-n2cncn2)cc1OC` is 0.02%.

Regarding `COc1ccc(CC(=O)Nc2ccc(-c3nnc(-c4ccccc4)o3)cc2)cc1`, the inhibition (reported as % activation of signal) was 63.9% (active). Next, `O=C(c1cccnc1)N(c1cc2sc(=O)oc2c2ccccc12)S(=O)(=O)c1ccccc1`: -12.2%.

As for `CCCCC(=O)N/N=C(\C)CC(=O)Nc1cc(Cl)ccc1OC`, the inhibition (reported as % activation of signal) is 2.33%.

As for `CCOc1ccc2[nH]c(=S)sc2c1`, the inhibition (reported as % activation of signal) was 0.55%. Next, `COc1ccc(Cl)cc1NC(=O)CCS(=O)(=O)c1ccc(Br)cc1`: 94.1% (active); `CSC1=NC2(C)CCCCC2C12C=CC(=O)C=C2` (stereo not drawn): -0.69%. Next, `NC(=O)COC(=O)c1ccc2c(c1)C(=O)N(Cc1ccco1)C2=O`: 1.59%; `COc1ccc(CN2C[C@H]3CON(C)[C@H]3C[C@H]2c2ccc(-c3cccc(F)c3)cc2)cc1`: -13.2%; `O=C(O)c1cc(S(=O)(=O)N2CCCCCC2)c(Cl)cc1Cl`: 0.43%. For the molecule `Cc1n[nH]c(=O)nc1N/N=C/c1cccs1`, the inhibition (reported as % activation of signal) is 3.53%. The figure for `O=C(Cc1ccc([N+](=O)[O-])cc1)NCCS(=O)(=O)N1CCN(c2ccccc2)CC1` is -1.35%. Regarding `O=C(CN1C(=O)/C(=C\c2ccccc2F)SC1=S)Nc1nc2ccccc2s1`, the inhibition (reported as % activation of signal) is -44.4%.

`CCCOc1ccc(F)cc1-c1cc(C(=O)Nc2ccc(F)cc2)[nH]n1`: the inhibition (reported as % activation of signal) was -1.3%. Turning to `Cc1ccc(C(=O)O)cc1-c1ccc(/C=C2\SC(=O)N(CC(=O)Nc3ccc4c(c3)OCO4)C2=O)o1`, the inhibition (reported as % activation of signal) was 12.5%. Next, `C/C(=N\Nc1ccccc1)c1cccs1`: -15%; `CC1(C(=O)NS(=O)(=O)c2ccccc2)CCN1C(=O)C/C=C/c1ccccc1` (stereo not drawn): 84.5% (active); `CC1CN(C(=O)c2cccc(NS(=O)(=O)c3ccc(Br)cc3)c2)CC(C)O1` (stereo not drawn): 6.97%.

With `COc1ccc2sc(-c3ccc(S(C)(=O)=O)cc3)c(-c3ccc(C(N)=O)cc3)c2c1`, the inhibition (reported as % activation of signal) is 86.5% (active). Next, `O=C(COC(=O)Cc1ccc(Cl)cc1Cl)NCc1ccco1`: -2.23%; `N#Cc1cc([N+](=O)[O-])ccc1NCC1CCCO1` (stereo not drawn): 0.79%; `CCOC(=O)C1CCCN(C(=O)c2ccc(C)c(F)c2)CC1` (stereo not drawn): 1.76%. Next, `CC(c1nnc(SCC(=O)Nc2sccc2C#N)n1-c1ccc(Cl)cc1)N(C)C` (stereo not drawn): -2.07%. Next, `CCOc1cc(CN2CCCC(CO)(Cc3ccc(F)cc3F)C2)ccc1OC` (stereo not drawn): 60.8% (active); `COc1cc(-c2nnc(NC(=O)C3=COCCO3)o2)cc(OC)c1OC`: 0.63%.

On to `O=C(Nc1nnc(SCc2ccccc2Cl)s1)c1cccc([N+](=O)[O-])c1`, for which the inhibition (reported as % activation of signal) is -4.99%. The figure for `O=C(c1ccc(Cl)cc1)n1cnc2ccccc21` is 8.27%; for `COc1ccc(NS(=O)(=O)c2ccc(C)c(C(=O)N(C)Cc3ccc(OC)cc3OC)c2)cc1` it is -0.59%. The figure for `COC(=O)C(NC(C)=O)(Nc1nc2c(s1)CCCC2)C(F)(F)F` (stereo not drawn) is 0.31%; for `COCCn1cnnc1SCC(=O)Nc1cccc(S(=O)(=O)N2CCCCC2)c1` it is -1.49%; for `O=C(OCCO)c1cc(Cl)c(C(=O)OCCO)cc1Cl` it is -0.85%. Next, `CCCCNC(=O)CCn1c(=O)c2ccccc2n(Cc2cc(C)ccc2C)c1=O`: 55.4% (active).

Consider `O=C(COC(=O)c1ccccc1O)NCc1ccco1`, for which the inhibition (reported as % activation of signal) is 50%. Next, `CCOC(=O)C1CCCN(C(=O)CSc2nnc3nc(C)cc(C)n23)C1` (stereo not drawn): 0.98%; `COc1ccc(NC(=O)CN(C)C(=O)c2ccc(COc3ccccc3)o2)cc1`: 1.54%. The figure for `Cc1cc(NC(=O)CN2C(=O)NC(CC(C)C)C2=O)no1` (stereo not drawn) is 3.08%.

`N#CC(C#N)=CN=c1ccn(Cc2ccc(Cl)cc2Cl)cc1`: the inhibition (reported as % activation of signal) was -4.93%. The figure for `CC(=O)Nc1ccc(S(=O)(=O)Nc2cc(C)cn(Cc3ccc(C)cc3)c2=O)cc1` is -4.47%; for `Cc1nnc(N/N=C/c2cccs2)[nH]c1=O` it is 56% (active). The figure for `CN(C(=O)COC(=O)Cc1ccccc1[N+](=O)[O-])C1CCS(=O)(=O)C1` (stereo not drawn) is 2.42%. Next, `O=C(Nc1cccc(F)c1)c1coc(=O)c(Br)c1`: -1.29%; `CC(=O)NCCc1ccc(S(=O)(=O)N(C)C2CCS(=O)(=O)C2)cc1` (stereo not drawn): 0.81%. Regarding `CN(C)CC(C)(C)CNC(=O)c1cc(Br)cc(Br)c1O`, the inhibition (reported as % activation of signal) was -5.18%. Next, `COc1cccc(-n2c(N)cc(=O)nc2SCC(=O)Nc2cc(C)on2)c1`: 0.03%. For the molecule `OC[C@H]1O[C@@H](c2nc(-c3nc(-c4ccc(F)cc4)no3)cs2)[C@H](O)[C@@H](O)[C@H]1O`, the inhibition (reported as % activation of signal) is 0.63%.
